# Measured values as given in the supplement of paper PMC11417369.
# ± gives the standard deviation of the averaged measurements. Whole data set: some 25,000 sequences, median “ln(normalized median fluorescence intensity)” near 8.9, cut for the highest 2% near 10. Many of the other results were omitted from the sample, so the highest values are more common in it than they were.
# Test system: PfAP2-LT AP2 domain (GST-tagged)
# Assay: gcPBM binding intensity (ln(normalized median fluorescence intensity)); higher = stronger DNA binding
# Summary of the method: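 After 1 h on an Agilent 4 × 180k array of primer-extended double-stranded 36-bp intergenic genomic probes and negative controls, bound GST-tagged P. falciparum DNA-binding domains were detected with Alexa488 anti-GST antibody and scanned at 488 nm. The domains had been expressed in E. coli, and binding took place in 1× PBS with 1% milk, 0.2 mg/ml BSA, 0.5% salmon testes DNA and 0.03% Triton X-100. Binding intensity is the highest Masliner-normalised natural-log median intensity across replicate spots of either probe orientation.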
row,Sequence,gcPBM binding intensity (ln)
1,CACAAAGACACAAACACACACACACCCACATACATA [CACACA_site452],9.86 ± 0.24
2,ACCCATATAATATATACACACATATATATATATATA [CACACA_site4731],9.855 ± 0.035
3,AAAAAATTATTAATTTGTACATAAATAACCAAAAAA [XGTACX_site2488],8.49 ± 0.52
4,TATATATATATATTATGTACTCATTTATTATCTTTT [XGTACX_site8051],9.04 ± 0.43
5,ATGCAAATGTGCATCACACACACTAATGGGTATGTA [CACACA_site2893],9.41 ± 0.31
6,AAAAAAAAAAAAAACACACACACAAAATAAACAAAC [CACACA_site2720],9.66 ± 0.44
7,AAAAAAAACAGACACACACACATACACATACATACA [CACACA_site2857],10.2 ± 0.19
8,AGCACAGACGGACACACACACACACCCACAGACACA [CACACA_site4358],10.1 ± 0.23
9,TATACGCATATATACACACACATATATATATATATA [CACACA_site3416],10.1 ± 0.11
10,TATATTATGACCACCACACACCTATACACATAACAT [CACACA_site7199],9.45 ± 0.16
11,TATACACCCTAAAATACACACACACCCACCCATATA [CACACA_site9380],10.06 ± 0.078
12,ATATATATTTATATATGTACATATTTTTGTGTATTT [XGTACX_site1183],9.14 ± 0.44
13,TATGTAACCTGTTTTACACACCCCCACCCCCCTCTT [CACACA_site319],10.09 ± 0.05
14,AATTTGATTATAAATTGTACATATATATATTAAAAG [XGTACX_site5461],8.66 ± 0.35
15,AACATAAGTAAGAATACATGCGGAAATTATATAGAA [TGCATGCA_site112],9.03 ± 0.38
16,ATATAATAAATATGTTGTACTATAAAAAATAGCCAT [XGTACX_site4710],8.78 ± 0.33
17,ATAATACGAATTTGTAGTACATTTATAATAACATGA [XGTACX_site2614],8.65 ± 0.38
18,ACCTTTTGGATTATATGTACATATATATATATATAT [XGTACX_site2687],9.61 ± 0.26
19,AGATTATAAAATTCTACACACATATATACCTATATA [CACACA_site5848],9.04 ± 0.42
20,AAAAAATCACGACACACACACACACTAAAAAAAAAA [CACACA_site6792],10.1 ± 0.2
21,ATCAAGCACGAACACACACACACACGCACGCCCACA [CACACA_site6308],10.3 ± 0.3

row,Sequence,gcPBM binding intensity (ln)
1,TTCTTTTTTCAACACACACACACAAGAAAATATATA [CACACA_site9019],9.51 ± 0.16
2,AATTAAATGATTTATACATGCATATAAATATAAATA [TGCATGCA_site579],8.71 ± 0.43
3,TGAACACAGACAAATACACACAAAAAAAATAAATAA [CACACA_site4298],9.28 ± 0.57
4,CTAAAATACGAACACACACACACATATAAATAAATA [CACACA_site7872],10.2 ± 0.33
5,TTTATTTTATCATTTGCACACGCACCCAGACATAAA [CACACA_site4347],9.19 ± 0.35
6,AAAAAAAAAAAAAACACACACATATATATATATATA [CACACA_site1891],10.1 ± 0.37
7,CTTATATGAAGCCTCTTTATTCATAAATAAGAATAA [TGCATGCA_negctrl_site120],8.21 ± 0.38
8,AAAAAAAAAAAAAACACACACACACCCATACAAAAT [CACACA_site1446],10.12 ± 0.064
9,GGAATAACCGGACACACACACACATATATATATATA [CACACA_site5874],10.39 ± 0.057
10,TATACAGATAAATACACACACACATATATATATATA [CACACA_site4845],10.3 ± 0.25
11,TAAATAAAAAGACACACACACATATTTATATTTATA [CACACA_site7135],9.7 ± 0.19
12,AAGAAAAAAAAAAAAACACACATATATATATATATA [CACACA_site2027],10.1 ± 0.14
13,GGTAATTATTTTGGTTGTACTCAAATATATAATATT [XGTACX_site291],8.89 ± 0.23
14,GTTCATCACATATACACATGCATATTCTAATATGTA [TGCATGCA_site809],8.95 ± 0.41
15,CATATAAATAAATACACACACACACGCCTTATAATT [CACACA_site7830],10.19 ± 0.078
16,AAAAAAAAAAAAAAAACACACACAACACCCATACCT [CACACA_site9208],9.92 ± 0.14
17,TGGAGATTTTTAAAGACACACAGGTAAGAATAATAA [CACACA_site1582],8.77 ± 0.47
18,TCTTTATTATTCGCCACACACATATAAATATAAATA [CACACA_site7441],8.93 ± 0.4
19,TTTACATTTCAGTAGACACACAAAAAATAATACTAA [CACACA_site512],8.76 ± 0.43
20,ACCATACATACATACACACACACACGCATATTTATA [CACACA_site7386],10.1 ± 0.29
21,CAAGCACCCAGACACACACACACACCCACACCCACA [CACACA_site369],10.1 ± 0.47

row,Sequence,gcPBM binding intensity (ln)
1,ATTAAAAAAATTAAAAGTACACATATTTCAATGATA [XGTACX_site5606],8.43 ± 0.41
2,GGATTTTAATGAACACGTACATAAAATTAAATAAAT [XGTACX_site7023],8.73 ± 0.45
3,TTCTATTCACATTTTACACACGTCCATCGCATTTTA [CACACA_site3453],9.44 ± 0.46
4,TGATAATAAGCATACACACACACACTAAAAAAAAAA [CACACA_site6478],9.94 ± 0.38
5,TGAATAAATATATATACACACATATATGTATATATT [CACACA_site1642],8.95 ± 0.37
6,TAATTAACCTATGCATTCATATAGATACATAAATAT [CACACA_negctrl_site885],8.72 ± 0.51
7,AAAAATGAGAAACACACACACATATATATATATATA [CACACA_site2228],9.94 ± 0.19
8,CATACACCCGGACACACACACACACCCATATATAAT [CACACA_site4494],10 ± 0.35
9,ATATATAAAAAAGCTAGTACACAAAAATATATAATG [XGTACX_site3001],8.95 ± 0.54
10,CAGATAAATAAACACACACACACATATATATATATA [CACACA_site9311],10.16 ± 0.078
11,CACAAACAGACAAACACACACACACGGACATACATA [CACACA_site6350],10.1 ± 0.11
12,CAAAAGGATAGGCACACACACACACCGATATATATA [CACACA_site8685],10.1 ± 0.21
13,TTTTACACTTTTTTTTGTACACACTAAAAAGATTAA [XGTACX_site8407],8.59 ± 0.52
14,TATAATCATATATACACACACATATATATATATATA [CACACA_site2168],9.805 ± 0.05
15,CATAATACAGATAACACACACAATTATACATAAAAT [CACACA_site5742],9.59 ± 0.39
16,AAAAAAGTAAAAAGTGCATGTAAAATATAAGTATCT [TGCATGCA_site55],9.18 ± 0.61
17,TTTTTTTTCAAAAATACAAAAAAAAAAGAAAAAAAC [CACACA_negctrl_site625],8.5 ± 0.4
18,ATAAATGACAGACACACACACAAAAAAAAAAAACAA [CACACA_site2626],9.84 ± 0.57
19,TATATATAGAAACACACACACAAAAAAAAAAAAAAA [CACACA_site1506],9.15 ± 0.46
20,TGGTAATACCCATACACACACACATACCCATATATA [CACACA_site5509],9.76 ± 0.33
